The whole screen tested about 10,000 compounds, of which about 5,600 (56%) were called active. No stated cut-off is given here; in the data, active means inhibition above about 40%; inactive means the rest. So high a share suggests a set chosen from earlier hits. These entries were drawn from the full list.
target: Protein Mdm4 (Homo sapiens) + E3 ubiquitin-protein ligase Mdm2 (Homo sapiens) (UniProt O15151+Q00987); experiment: inhibition of human Mdm2/MdmX pairing – luminescence, single concentration, confirmation (AID 489028); settings: Mdm2-MdmX binding, luminescent assay; at 8 µM; stronger effect = higher value
Sequence (O15151 whole entry, looked up): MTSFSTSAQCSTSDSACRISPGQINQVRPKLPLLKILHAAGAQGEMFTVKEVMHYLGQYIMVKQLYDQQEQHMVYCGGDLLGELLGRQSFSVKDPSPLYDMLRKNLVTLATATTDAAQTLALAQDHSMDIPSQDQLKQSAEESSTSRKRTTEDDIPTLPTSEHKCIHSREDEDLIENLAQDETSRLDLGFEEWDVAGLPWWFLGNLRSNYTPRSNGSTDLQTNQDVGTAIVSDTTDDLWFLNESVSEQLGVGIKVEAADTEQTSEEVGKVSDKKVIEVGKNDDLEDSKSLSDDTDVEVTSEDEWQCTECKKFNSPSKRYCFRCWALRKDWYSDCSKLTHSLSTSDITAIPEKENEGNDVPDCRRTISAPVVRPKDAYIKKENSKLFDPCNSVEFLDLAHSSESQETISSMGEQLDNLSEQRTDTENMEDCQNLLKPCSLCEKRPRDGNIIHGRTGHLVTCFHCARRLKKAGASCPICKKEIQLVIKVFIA
Sequence (Q00987 whole entry, looked up): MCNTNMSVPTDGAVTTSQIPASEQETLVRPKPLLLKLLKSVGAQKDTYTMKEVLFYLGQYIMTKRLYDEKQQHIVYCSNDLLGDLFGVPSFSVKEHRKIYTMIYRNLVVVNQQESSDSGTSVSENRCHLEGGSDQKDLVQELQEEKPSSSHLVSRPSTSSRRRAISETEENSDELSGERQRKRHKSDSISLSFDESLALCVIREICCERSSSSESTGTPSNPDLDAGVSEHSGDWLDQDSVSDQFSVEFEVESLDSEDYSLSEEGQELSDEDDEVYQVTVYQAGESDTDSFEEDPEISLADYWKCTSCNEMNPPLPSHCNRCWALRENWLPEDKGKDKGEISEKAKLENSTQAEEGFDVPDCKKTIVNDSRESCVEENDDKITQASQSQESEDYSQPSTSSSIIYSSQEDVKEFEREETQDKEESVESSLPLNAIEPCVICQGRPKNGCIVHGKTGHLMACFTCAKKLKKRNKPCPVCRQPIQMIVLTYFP

Compound	inhibition
O=C1C2(Cl)C3(Cl)C4(Cl)C(Cl)(Cl)C5(Cl)C3(Cl)C1(Cl)C5(Cl)C24Cl (stereo not drawn)	49.5% (active)
CCOc1ccc(-c2cc(C)[n+](CCN(CC)CC)c(-c3ccc(OCC)cc3)c2)cc1	84.5% (active)
CNC(=O)O/N=C(\N)Cc1csc2ccc(Cl)cc12	90.3% (active)
O=Cc1cn(Cc2ccc(F)cc2Cl)c2ccccc12	28% (inactive)
CC(Cc1ccccc1)NCCC(c1ccccc1)c1ccccc1 (stereo not drawn)	19.1% (inactive)
CCCCCn1c(=O)c(C(=O)NCc2ccccc2)c(O)c2ccccc21	5.2% (inactive)
O=C(c1cc2nc(-c3ccccc3)cc(-c3ccccc3)n2n1)N1CCC2(CC1)OCCO2	16.3% (inactive)
O=C1NC(=O)N(CCc2ccc(F)cc2)C(=O)/C1=C/C=C/c1ccccc1	57.2% (active)
COC(=O)C1=C(c2ccc(F)cc2OCc2ccccc2)C[C@@H]2CC[C@H]1N2C(=O)NCc1ccc(Cl)cc1	31.1% (inactive)
CNC(=O)O/N=C(\N)Cc1csc2ccccc12	52.6% (active)
CCCCC(=O)N/N=C/c1c(O)n(CCC2=CCCCC2)c(=O)[nH]c1=O	20.9% (inactive)
CCCCCCCCCCCCn1ccc(=N)cc1	98.3% (active)
CC1(C)Cc2c(C#N)c(N3CCNCC3)nc(-c3ccco3)c2CS1	24.1% (inactive)
O=c1c2ccccc2nc(/C=C/c2ccc(F)cc2)n1-c1ccccc1O	31% (inactive)
N#CC1=C(N)Oc2c(c(=O)oc3ccccc23)C1c1ccccc1OC(=O)c1cccs1 (stereo not drawn)	15.1% (inactive)
COC(=O)C1=C(c2ccc(F)cc2OCc2ccccc2)C[C@@H]2CC[C@H]1N2C(=O)NCc1ccc2[nH]ccc2c1	18.9% (inactive)
CNCC(O)c1cc(F)c(OCc2ccccc2)c(OCc2ccccc2)c1F (stereo not drawn)	17.8% (inactive)
Cc1cc2ccccn2c1C(C[N+](=O)[O-])c1c(F)cccc1Cl (stereo not drawn)	99.1% (active)

Source: PubChem BioAssay AID489028 (Sanford-Burnham Center for Chemical Genomics, 2010)
